The source of these data is PubChem BioAssay AID977607 (Broad Institute, 2014).

The whole screen tested about 1,500 compounds, of which about 460 (31%) were called active. Not shown: some 1% with an inconclusive outcome.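 Rule for the calls: active = curve reaches 40% activation over neutral controls at an AC40 no higher than the top valid tested concentration; inconclusive = no clear call, values can overlap the other calls; inactive = signal moving opposite to the expected increase, and the rest.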 These entries were drawn from the full list. Measured potencies and affinities stand elsewhere.

The nature of this experiment: GLuc-reported insulin release enhancers, glucose-stimulated beta cells – cell-based, INS-1E, Gaussia luciferase, luminescence, cherry-pick, set 2, dose response (AID 977607).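 Note: 0% = median of the plate neutral control wells.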 To be noted: INS-1E GLuc insulin secretion reporter, 2-3 h, stronger effect = higher value; at 35 µM, 100% = signal doubled over neutral wells unless noted.
In the case of `CCN(CC)C(=O)Cn1cc(C(=O)C(=O)N2CCN(Cc3ccccc3)CC2)c2ccccc21`, the max activation is -19.3% (inactive).

For `CC(=O)N1CCN(c2nnc(-c3ccc(C)cc3)c3ccccc23)CC1`, the max activation was -19.3% [at 3.8 µM, 100% = signal doubled over neutral wells] (inactive).

As for `Cc1ncc(N=Nc2ccc(F)cc2)c(-c2ccc(Cl)cc2)n1`, the max activation was 105% (inactive).

With `CC(=O)Nc1nc(NCc2ccccc2Cl)n(-c2ccccc2)n1`, the max activation is -19.9% [at 0.135 µM, 100% = signal doubled over neutral wells] (inactive).

On to `COc1ccc(CCNC(=O)CCn2c(=O)c3cccn3c3cccnc32)cc1OC`, for which the max activation was 27.2% [at 11 µM, 100% = signal doubled over neutral wells] (inactive).

`CCCn1c(O)c(N=NC(=O)c2cccnc2)c2cc(Br)ccc21`: the max activation was -23% (inactive).

With `Cc1cc(=O)n(Cc2ccccc2)c2ccccc12`, the max activation was 22.3% (inactive).

With `Cc1ccc(S(=O)(=O)Nc2nc(C)cc(NN)n2)cc1`, the max activation was -19.8% [at 0.015 µM, 100% = signal doubled over neutral wells] (inactive).

On to `COc1ccc(N/C=C/C(=O)c2ccc(Cl)cc2)cc1`, for which the max activation is -21.2% [at 0.42 µM, 100% = signal doubled over neutral wells] (inactive).

`Cc1c(C)c2c(OCC(=O)O)cc3c(c2oc1=O)CCC(C)(C)O3`: the max activation was -24.4% [at 0.135 µM, 100% = signal doubled over neutral wells] (inactive).

Consider `COc1cc2c(cc1OC)C(Cc1ccc(O)cc1)N(C)CC2` (stereo unspecified), for which the max activation was -15.9% [at 0.0016 µM, 100% = signal doubled over neutral wells] (inactive).

Take `COc1cc2c(cc1OC)C(Cc1ccc(O)cc1)NCC2` (stereo unspecified): the max activation was 24.7% [at 0.0016 µM, 100% = signal doubled over neutral wells] (inactive).

For the molecule `O=C(NCCC1CCCCN1S(=O)(=O)c1ccc(F)cc1)C(=O)NCc1cccnc1` (stereo unspecified), the max activation is -23.5% [at 1.2 µM, 100% = signal doubled over neutral wells] (inactive).

Regarding `COc1ccc2oc(-c3ccncc3)cc(=O)c2c1`, the max activation was 16.4% (inactive).

As for `COc1ccc(C(=O)Cc2cc3cccc(OC)c3oc2=O)cc1`, the max activation was -21.5% [at 0.0016 µM, 100% = signal doubled over neutral wells] (inactive).

On to `COc1ccc2oc(=O)c(C(=O)NCc3ccccn3)cc2c1`, for which the max activation was -9.33% [at 1.2 µM, 100% = signal doubled over neutral wells] (inactive).

With `O=C(NCc1ccccn1)c1ccccc1OCc1ccc(Cl)cc1Cl`, the max activation was -25.4% (inactive).

On to `COc1ccc(Cc2nnc(-c3ccccc3)o2)cc1`, for which the max activation is 24.7% [at 0.42 µM, 100% = signal doubled over neutral wells] (inactive).

On to `COc1cc(CN(C)c2ccc(S(=O)(=O)N3CCCC3)cn2)ccc1OC(F)F`, for which the max activation is -33.3% [at 11 µM, 100% = signal doubled over neutral wells] (inactive).

Consider `CCN1CCN(CC(=O)Nc2ccc(C(C)=O)cc2)CC1`, for which the max activation is -17% [at 1.2 µM, 100% = signal doubled over neutral wells] (inactive).

Regarding `COc1ccc(C(=O)/C=C2/c3ccccc3CC(C)(C)N2C)cc1OC`, the max activation was -35.3% [at 1.2 µM, 100% = signal doubled over neutral wells] (inactive).

For `O=C(NC(=S)Nc1cccc2[nH]ncc12)c1ccccc1`, the max activation is -16.1% [at 1.2 µM, 100% = signal doubled over neutral wells] (inactive).

In the case of `COc1ccc(C(=O)c2sc(Nc3ccccc3)nc2N)cc1OC`, the max activation was 39.1% [at 3.8 µM, 100% = signal doubled over neutral wells] (inactive).

As to `CC(C)COC(=O)N1C[C@H](O)C[C@H]1C(=O)Nc1ccc(Cl)cc1`, the max activation is -12.6% [at 0.015 µM, 100% = signal doubled over neutral wells] (inactive).

For `Cc1ccc(-c2nc3c(=O)n(C)c4ccccc4c3o2)cc1`, the max activation was 27.7% [at 0.42 µM, 100% = signal doubled over neutral wells] (inactive).

`O=C(Nc1ccc(NC(=O)c2cccs2)cc1)c1ccc2c(c1)OCO2`: the max activation is -18.9% [at 3.8 µM, 100% = signal doubled over neutral wells] (inactive).

With `O=C(Nc1ccc2oc(-c3cccnc3)nc2c1)c1ccc2c(c1)OCCO2`, the max activation is 21% (inactive).

Regarding `CN1CCCCCC1C(=O)N1CCC(N2CCC(C(=O)N3CCOCC3)CC2)CC1` (stereo unspecified), the max activation was -16.3% (inactive).

For the molecule `O=C(Nc1nnc(-c2ccc(F)cc2)s1)C1CCN(S(=O)(=O)c2ccc(Cl)cc2)CC1`, the max activation was 18.7% (inactive).

For `CCOC(=O)c1ccc(S(=O)(=O)N2CCC(C(=O)Nc3nnc(C)o3)CC2)cc1`, the max activation was -12.8% [at 0.0016 µM, 100% = signal doubled over neutral wells] (inactive).

As to `COc1ccccc1N(CC(=O)NCC1CCCO1)C(=O)CNS(=O)(=O)c1ccc(Cl)cc1` (stereo unspecified), the max activation is -20% [at 0.42 µM, 100% = signal doubled over neutral wells] (inactive).

As to `Fc1ccccc1-c1nnc2ccc3ccccc3n12`, the max activation is -19.8% [at 0.135 µM, 100% = signal doubled over neutral wells] (inactive).

Take `C[C@@H]1CN([C@H](C)CO)C(=O)CCCn2nncc2CO[C@H]1CN(C)C(=O)Nc1ccnc(N2CCOCC2)c1`: the max activation was -14% [at 0.015 µM, 100% = signal doubled over neutral wells] (inactive).

For `COc1ccc(C(=O)Nc2ccccc2C(=O)NCC2CCCO2)cc1` (stereo unspecified), the max activation is 6.34% (inactive).

On to `COc1ccc(NC(=O)C2(c3ccc(NC(=O)c4ccc(OC)cc4)cc3)CCCC2)cc1`, for which the max activation is -18.4% [at 0.005 µM, 100% = signal doubled over neutral wells] (inactive).

With `COc1ccc(CCN2CC(=O)NC(=O)C2)cc1OC`, the max activation was -13.9% [at 3.8 µM, 100% = signal doubled over neutral wells] (inactive).
